Measured values published in PubChem BioAssay (NCATS).
Records with an inconclusive call do not appear. Calls of active or inactive are those of the source. Calls follow the shape of the dose curve; as a rule, active = well fitted inhibition curve with a large enough effect; inconclusive = small, poorly fitted or top-dose-only effect; inactive = flat fitted curve, though single readings scatter.

Legend:
[1] = molecular target: Glutathione peroxidase 1 (Homo sapiens) (UniProt P07203); experiment: Primary qHTS Assay for Inhibitors of Recombinant Selenoprotein Glutathione Peroxidase 1 (GPX1) (AID 1845191); also: nearly all actives have a fitted effect of over 65% in size
Chain of Glutathione peroxidase 1 (Homo sapiens) (P07203 whole entry, looked up): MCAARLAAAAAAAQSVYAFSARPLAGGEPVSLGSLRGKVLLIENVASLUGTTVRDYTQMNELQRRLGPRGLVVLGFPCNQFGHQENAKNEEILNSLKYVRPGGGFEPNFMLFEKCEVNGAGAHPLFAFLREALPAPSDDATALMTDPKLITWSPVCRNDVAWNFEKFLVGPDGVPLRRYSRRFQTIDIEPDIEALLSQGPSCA
Summary of the method: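 GPX1 10 nM, GR 100 nM, GSH 1 mM, NADPH 0.5 mM, CHP 0.5 mM (final). 30-min cpd preincubation, RT. Ex340/Em450 read t=0, t=15 min.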

[2] = molecular target: Phospholipid hydroperoxide glutathione peroxidase GPX4 (Homo sapiens) (UniProt P36969); experiment: Primary qHTS Assay for Inhibitors of Recombinant Selenoprotein Glutathione Peroxidase 4 (GPX4) (AID 1845192); also: nearly all actives have a fitted effect of over 65% in size; as to activity change, negative = inhibition: series mostly up to about 50 µM; % is scaled to controls: 0 for no effect and ±100 for the full control effect
Chain of Phospholipid hydroperoxide glutathione peroxidase GPX4 (Homo sapiens) (P36969 whole entry, looked up): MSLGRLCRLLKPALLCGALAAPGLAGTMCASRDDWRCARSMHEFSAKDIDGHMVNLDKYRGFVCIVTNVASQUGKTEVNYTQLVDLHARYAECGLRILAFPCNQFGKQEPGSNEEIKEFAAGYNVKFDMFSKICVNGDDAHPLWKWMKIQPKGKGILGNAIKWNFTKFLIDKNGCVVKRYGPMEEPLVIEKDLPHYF
Summary of the method: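 qHTS, GR-coupled: GPX4 200 nM + cpd 30 min RT → GSH 1 mM, NADPH 0.5 mM, GR 100 nM → CHP 0.5 mM start; fluor 340/450 at t0 and t15 min; no-enzyme wells as control.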

[3] = molecular target: Luciferin 4-monooxygenase (Photinus pyralis) (UniProt P08659); experiment: Primary firefly luciferase (FLuc) qHTS assay for identification of artifact compounds. (AID 1845220); also: nearly all actives have a fitted effect of over 60% in size;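 as to activity change, negative = inhibition: series mostly up to about 54 µM; plate controls were DMSO vehicle for no effect and no enzyme for full effect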
Summary of the method: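 Reaction readout was CCD-imaged luminescence, taken 5 min after adding 10 nM purified firefly enzyme to compound-treated wells holding 10 uM luciferin and ATP in pH 7.6 buffer.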

CC(C)=CCC[C@@](C)(O)[C@H]1CC[C@]2(C)[C@@H]1[C@H](O)CC1[C@@]3(C)CC[C@H](O[C@@H]4O[C@H](CO)[C@@H](O)[C@H](O)[C@H]4O[C@@H]4O[C@H](CO)[C@@H](O)[C@H](O)[C@H]4O)C(C)(C)[C@@H]3CC[C@]12C (some centres not stated)
inactive: Potency [1] | Potency [2] | Potency [3]

CC(=O)NCC1CN(c2ccc(-c3ccc(CNCc4cn[nH]n4)cc3)c(F)c2)C(=O)O1 (configuration not stated)
inactive: Potency [1] | Potency [2] | Potency [3]

C/C=C(\C)C(=O)OC[C@H]1O[C@@H](O[C@H]2[C@@H](O[C@H]3O[C@H](CO)[C@@H](O)[C@H](O)[C@H]3O[C@@H]3O[C@H](CO)[C@@H](O)[C@H](O)[C@H]3O)O[C@H](COC(=O)/C(C)=C/C)[C@@H](O)[C@@H]2O)[C@H](O)[C@@H](O)[C@@H]1O
inactive: Potency [1] | Potency [2] | activity change, negative = inhibition [3] 3.78% [at 11.6 µM]

CC(C)(O)C1CC=C(C(=O)OC[C@H]2O[C@@H](OC(=O)C3=CCC(C(C)(C)O)CC3)[C@H](O)[C@@H](O)[C@@H]2O)CC1 (some centres not stated)
inactive: Potency [1] | Potency [2] | Potency [3]

C/C=C(\C)C(=O)OC[C@H]1O[C@@H](O[C@H]2[C@@H](O[C@H]3O[C@H](COC(=O)/C(C)=C/C)[C@@H](O)[C@H](O)[C@H]3O[C@@H]3O[C@H](COC(=O)/C(C)=C/C)[C@@H](O)[C@H](OC(=O)/C(C)=C/C)[C@H]3O)O[C@H](COC(=O)/C(C)=C/C)[C@@H](O)[C@@H]2O)[C@H](O)[C@@H](O)[C@@H]1O
inactive: Potency [1] | Potency [2] | activity change, negative = inhibition [3] 3.11% [at 11.6 µM]

O=C(OCC1OC(Oc2ccc(O)cc2COC(=O)C2(O)C(O)CCC(=O)C2OC(=O)C2C=CCC2)C(OC(=O)C2C=CCC2)C(O)C1O)C1C=CCC1 (configuration not stated)
inactive: Potency [1] | Potency [2] | Potency [3]

COC(=O)c1ccccc1O[C@@H]1O[C@H](CO[C@@H]2OC[C@@H](O)[C@H](O)[C@H]2O)[C@@H](O)[C@H](O)[C@H]1O
inactive: Potency [1] | Potency [2] | Potency [3]

CC1=C(C)C(=O)OC(C(C)C2C(O)CC3C4C5OC5C5(O)CC(OC6OC(CO)C(OC7OC(C)C(O)C(O)C7O)C(O)C6O)CC(O)C5(C)C4CCC32C)C1 (configuration not stated)
inactive: Potency [1] | Potency [2] | Potency [3]

CC(C)c1ccc2c(c1)C(O)CC1C(C)(CO)CCCC21C (configuration not stated)
inactive: Potency [1] | Potency [2] | Potency [3]

COC(=O)[C@]1(C)CCC[C@@]2(C)[C@@H]3CC[C@@H]4C[C@@]3(CC[C@@H]21)C[C@H]4C(=O)O
inactive: Potency [1] | Potency [2] | Potency [3]

CC(=O)O[C@H]1C[C@@H](O)C(C)(C)C2C[C@@H](OC(C)=O)[C@]3(C)C(CC[C@@]4(C)[C@H](c5ccoc5)OC(=O)[C@H]5O[C@]543)[C@]21C (some centres not stated)
inactive: Potency [1] | Potency [2] | Potency [3]

O=C(NCC(=O)N1CCCC1)Nc1ccc2ccccc2c1
inactive: Potency [1] | Potency [2] | Potency [3]

OC[C@H]1O[C@@H](Oc2cc(O)cc(-c3cc4ccc(O[C@@H]5O[C@H](CO)[C@@H](O)[C@H](O)[C@H]5O)cc4o3)c2)[C@H](O)[C@@H](O)[C@@H]1O
inactive: Potency [1] | Potency [2] | Potency [3]

C[C@H]1CC[C@@]2(OC1)O[C@H]1CC3C4CC[C@H]5C[C@@H](O[C@@H]6O[C@H](CO)[C@H](O[C@@H]7O[C@H](CO)[C@@H](O)[C@H](O[C@@H]8OC[C@@H](O)[C@H](O)[C@H]8O)[C@H]7O[C@@H]7O[C@H](CO)[C@@H](O)[C@H](O)[C@H]7O)[C@H](O)[C@H]6O)[C@H](O)C[C@]5(C)C4=CC(=O)[C@]3(C)[C@H]1[C@@H]2C (some centres not stated)
inactive: Potency [1] | Potency [2] | activity change, negative = inhibition [3] 4.7% [at 11.6 µM]

C[C@]1(OC(=O)/C=C\c2ccc(O)cc2)C[C@@H](O)[C@]2(O)C=CO[C@@H](O[C@@H]3O[C@H](CO)[C@@H](O)[C@H](O)[C@H]3O)C12 (some centres not stated)
inactive: Potency [1] | Potency [2] | Potency [3]

Cc1cc(-c2nncc3c(C(C)(C)C)c(OCc4ncnn4C)nn23)no1
inactive: Potency [1] | Potency [2] | Potency [3]

CC1OC(OC2C(OC3C(O[C@H]4CC[C@@]5(C)C(CC[C@]6(C)C5CC=C5C7CC(C)(C)CC(O)[C@]7(C)CC[C@]56C)C4(C)C)OC(C(=O)O)C(O)C3O)OCC(O)C2O)C(O)C(O)C1O (some centres not stated)
inactive: Potency [1] | Potency [2] | activity change, negative = inhibition [3] 4.47% [at 11.6 µM]

CC1(CO)CCCC2(C)C1C(OC(=O)c1ccccc1)CC1C(=O)OCC12O (configuration not stated)
inactive: Potency [1] | Potency [2] | Potency [3]

O=C(Cc1ccccc1)OC[C@H]1O[C@H](O[C@H]2O[C@H](CO)[C@@H](O)[C@H](O)[C@H]2O)[C@H](O)[C@@H](O)[C@@H]1O
inactive: Potency [1] | Potency [2] | Potency [3]

CC12CC34CC(O)C5C(CO)(CO)CC(=O)CC5(C)C3CC1C2C4 (configuration not stated)
inactive: Potency [1] | Potency [2] | Potency [3]

COCC1OC(OC(C)(C)C2CCC3(C)C=C(C4CCC5C4(C)CC(O)C4OC(C(C)(C)O)CCC45C)CCC3O2)C(NC(C)=O)C(O)C1O (configuration not stated)
inactive: Potency [1] | Potency [2] | Potency [3]

COc1cc(OC)cc(-c2ccc3c(-c4ccc(F)cc4)[nH]nc3n2)c1
inactive: Potency [1] | Potency [2] | Potency [3]

C=CCC/C=C/C#CCCCCCCCC[C@H]1C(=O)O[C@H](C)[C@@H]1O
inactive: Potency [1] | Potency [2] | Potency [3]

CCN(CCN(C)C)C(=O)CNCc1cc(C(N)=O)ccn1
inactive: Potency [1] | Potency [2] | Potency [3]

COc1cc(O)cc(O[C@@H]2O[C@H](CO)[C@@H](O[C@@H]3OC[C@](O)(CO)[C@H]3O)[C@H](O)[C@H]2O)c1OC
inactive: Potency [1] | Potency [2] | Potency [3]

C[C@@H]1O[C@@H](O[C@@H]2[C@@H](O)[C@H](O[C@@H]3[C@@H](O)[C@@H](O)[C@H](O[C@H]4[C@H](OC(=O)[C@]56CCC(C)(C)C[C@H]5C5=CCC7[C@@]8(C)C[C@H](O)[C@H](O[C@@H]9O[C@H](C(=O)O)[C@@H](O)[C@H](O)[C@H]9O)[C@@](C)(CO)C8[C@H](O)C[C@@]7(C)[C@]5(C)C[C@H]6O)O[C@@H](CO)[C@@H]4O)O[C@H]3C)OC[C@H]2O)[C@H](O)[C@H](O)[C@H]1O (some centres not stated)
inactive: Potency [1] | Potency [2] | activity change, negative = inhibition [3] 2.08% [at 11.6 µM]

CC(=O)OC1C(O)C(C)(O)C(/C=C/C(=O)O)C2(C)CCCC(C)(C)C12 (configuration not stated)
inactive: Potency [1] | Potency [2] | Potency [3]

CC(=O)OCC1=C[C@@H]2OC(=O)C3=CO[C@@H](O[C@@H]4O[C@H](CO)[C@@H](O)[C@H](O)[C@H]4O)[C@H]1[C@@H]32
inactive: Potency [1] | Potency [2] | Potency [3]

C/C=C(\C)C(=O)OC1CC2C(CC=C3CC(OC4CC(OC)C(OC5CC(OC)C(OC6CC(OC)C(OC7CC(OC)C(OC8CC(OC)C(OC9OC(CO)C(O)C(O)C9O)C(C)O8)C(C)O7)C(C)O6)C(C)O5)C(C)O4)CCC32C)C2(O)CCC(C(C)=O)C12C (configuration not stated)
inactive: Potency [1] | Potency [2] | activity change, negative = inhibition [3] 2.55% [at 11.6 µM]

CC1=C[C@H](O)[C@H]2C(C)(C)CCC[C@]2(C)[C@@]1(O)CO
inactive: Potency [1] | Potency [2] | Potency [3]

COc1c(O)cc2c(c1O)C(=O)O[C@H](C)[C@H]2O
inactive: Potency [1] | Potency [2] | Potency [3]

C=C(C(=O)O)[C@@H]1CC[C@@]2(C)CCC[C@@](C)(O)[C@@H]2C1
inactive: Potency [1] | Potency [2] | Potency [3]

COC(=O)C1=CO[C@@H](O[C@@H]2O[C@H](CO)[C@@H](O)[C@H](O)[C@H]2O)/C(=C\CO)[C@@H]1CC(=O)OCCc1ccc(O)cc1
inactive: Potency [1] | Potency [2] | Potency [3]

C=C1CC/C=C(/C(=O)O)CCC2C1CC2(C)C (configuration not stated)
inactive: Potency [1] | Potency [2] | Potency [3]

CCCC(=O)Nc1cccc(NC(=O)c2ccccc2Br)c1
inactive: Potency [1] | Potency [2] | Potency [3]

Cc1cccc(-c2nn3c(c2-c2ccnc4ccc(C(N)=O)cc24)CCC3)n1
inactive: Potency [1] | Potency [2] | Potency [3]

OC[C@@]1(O)CO[C@H](OC[C@H]2O[C@@H](OC(CCCCc3ccc(O)cc3)CCc3ccc(O)cc3)[C@H](O)[C@@H](O)[C@@H]2O)[C@@H]1O (some centres not stated)
inactive: Potency [1] | Potency [2] | Potency [3]

CC(C)/C=C1/NC(=O)C(C(C)C)n2c1nc1c(O)cccc1c2=O (configuration not stated)
inactive: Potency [1] | Potency [2] | Potency [3]

C/C1=C\CC(C)(C)/C=C/C/C(C(=O)O)=C/CC1
inactive: Potency [1] | Potency [2] | Potency [3]

COc1cc2c(c(O)c1OC/C=C(\C)CC/C=C(/C)CCC=C(C)C)CN(C(CCC(=O)O)C(=O)O)C2=O (configuration not stated)
inactive: Potency [1] | Potency [2] | Potency [3]

C=C(C)C(O)COc1ccc(CC(=O)O)cc1 (configuration not stated)
inactive: Potency [1] | Potency [2] | Potency [3]

CC(O)C(O)/C=C/C=C/C(=O)O[C@@H]1C=C(C(=O)O)[C@](O)(CO)[C@@]2(C)CCCC(C)(C)[C@H]12 (some centres not stated)
inactive: Potency [1] | Potency [2] | Potency [3]

C[C@@H]1C[C@@H](O)[C@@]23CO[C@]2(CO)C[C@@H](O)CC3[C@@]12CC(c1ccoc1)OC2=O (some centres not stated)
inactive: Potency [1] | Potency [2] | Potency [3]

COc1ccc(-n2c(SCC#N)nc3sc4c(c3c2=O)CCCC4)cc1
inactive: Potency [1] | Potency [2] | Potency [3]

COc1cc(/C=C/CO[C@@H]2O[C@H](CO)[C@@H](O)[C@H](O)[C@H]2O)cc(OC)c1O[C@@H]1O[C@H](CO)[C@@H](O)[C@H](O)[C@H]1O
inactive: Potency [1] | Potency [2] | Potency [3]

CC(C)C1NC(=O)C2CCCN2C1=O (configuration not stated)
inactive: Potency [1] | Potency [2] | Potency [3]

CC1CC(=O)C2C(O)(C1)CC(O)C13OC1c1c(O)cccc1C(=O)C23O (configuration not stated)
inactive: Potency [1] | Potency [2] | Potency [3]

C=C1C(=O)O[C@@H]2/C=C(\C)CC/C=C(\C(=O)O[C@@H]3O[C@H](CO)[C@@H](O)[C@H](O)[C@H]3O)CC[C@@H]12
inactive: Potency [1] | Potency [2] | Potency [3]

C=C1C(O)CCC2(C)CC3(OC)OC(=O)C(C)=C3CC12 (configuration not stated)
inactive: Potency [1] | Potency [2] | Potency [3]
